This is one part of the list. The source made the active and inactive calls. No stated cut-off is given here; in the data, active means inhibition above about 22%; inactive means the rest.
Experiment: HEK cell viability loss – luminescence, cytotoxicity control for IDE inhibitor project (AID 449730);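 further: 0% = vehicle wells and 100% = reference cytotoxic drug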
Settings: HEK293 cytotoxicity, ATP luminescence; at 5.59 µM; stronger effect = higher value

| Compound | inhibition |
| --- | --- |
| CCCC(=O)Nc1c(O)c2ccccc2[nH]c1=O | 9.27% (inactive) |
| O=C(N/N=C/c1ccc(OC(=O)c2ccccc2Cl)cc1)c1ccc(O)cc1 | 6.4% (inactive) |
| CCOC(=O)CC1C(=O)NCCN1c1nc2c(C)cccn2c(=O)c1/C=C1\SC(=S)N(C(C)CC)C1=O (stereo not given) | 41.5% (active) |
| CN(C)c1ccc(/C=C2\NC(=S)N(Cc3ccccc3)C2=O)cc1 | 24.2% (active) |
| Cc1cccc(-n2c(Cc3cc(=O)[nH]c(=O)[nH]3)nnc2SCC(=O)Nc2cccc(C(F)(F)F)c2)c1 | 3.28% (inactive) |
| Oc1ccc(-c2onc3ccc(Cl)cc23)cc1 | 12.7% (inactive) |
| O=C(Nc1ccc(Sc2ccc(Br)cc2)cc1)c1ccco1 | 20.9% (inactive) |
| NC(=O)c1c(Nc2nc3c(F)cccc3s2)sc2c1CCCC2 | 5.16% (inactive) |
| CC(C(=O)c1ccc(-c2ccccc2)cc1)[n+]1cccc(Br)c1 (stereo not given) | 14.3% (inactive) |
| Cc1cc(Cl)ccc1OCCCC(=O)NCc1ccncc1 | 14.7% (inactive) |
| O=C(Nc1ccc(Cl)c(Cl)c1)N1CC=C(c2ccccc2)CC1 | 8.42% (inactive) |
| COc1ccc(N2CCN(C(=O)/C(C#N)=C/c3ccccc3)CC2)cc1 | 5.82% (inactive) |
| CCN1/C(=C/c2ccc3ccc(C)cc3[n+]2CC)Sc2ccccc21 | 107% (active) |
| O=C(C1=C[C@H](c2coc3ccccc3c2=O)C[C@H](OCc2ccc(CO)cc2)O1)N1CCN(Cc2ccccc2)CC1 | 17.5% (inactive) |
| CS(=O)(=O)N(Cc1ccccc1)c1ccc(C(=O)NN=C2CCCCCC2)cc1 | 6.18% (inactive) |

Source: PubChem BioAssay
